Assay results from ChEMBL document CHEMBL3988442, “University of Dundee, Small-Polar-MMV Screening Library” (2021).
Out of some 48,000 compounds screened, about 13,000 (27%) showed an effect of 50% or more. The list shows a part of the results.

What follows are compounds tested on Wolbachia pipientis (assay: Anti-Wolbachia Cell-Based Screen). Conditions: 5 µM.
Type: functional
Design: scale not given: in the data most compounds retested in dose-response had high values

Compound | Percent Effect
Fc1cccc(N2CCCC3(CN(Cc4ccccn4)CCO3)C2)c1.O=C(O)C(F)(F)F.O=C(O)C(F)(F)F.O=C(O)C(F)(F)F (configuration not stated) | -3.088%
CCc1c(C(=O)O)nnn1-c1cc(C)cc(C)c1 | 90.67%
CC(C)(C)c1cc(NC(=O)CN2CCCC(Cn3cncn3)C2)on1 (configuration not stated) | 1.148%
CN(C)S(=O)(=O)NCc1cccnc1Oc1ccccc1F | -2.54%
Cc1noc(-c2cccnc2N(C)Cc2cscn2)n1 | -2.045%
Cc1nc(NCCSc2cnn[nH]2)c2c(C)noc2n1 | -13.5%
O=C(O)C(F)(F)F.O=C(c1ccoc1)N1CCCC2(CCC(=O)N2Cc2ccncc2)C1 (configuration not stated) | -1.829%
CC(C)c1nc(CN2CCCC2Cn2cccn2)no1 (configuration not stated) | 118.9%
Cc1ccc(C)c(Oc2ccc(CNC(=O)C3CCS(=O)(=O)C3)cn2)c1 (configuration not stated) | -2.907%
c1cnn(CC2CN(Cc3nc(-c4ccsc4)no3)CCO2)c1 (configuration not stated) | -8.782%
CC(Cn1cccn1)NC(=O)NCc1ccc(S(N)(=O)=O)cc1 (configuration not stated) | 4.625%
CC(NCc1ccc(F)cc1)c1ccc2[nH]c(=O)[nH]c2c1 (configuration not stated) | 94.79%
COc1ccc(CCn2ccnc2-c2cc3n(n2)CCCNC3)cc1 | -17.25%
Cc1nn(C)c(Cl)c1C1CCCN1C(=O)c1cccc(C#N)c1 (configuration not stated) | 117.2%
CN(Cc1cc2c(cc1OC(F)F)OCO2)Cc1nccn1C | -0.8901%
CCc1nc(CSCc2csc(CS(C)(=O)=O)n2)cs1 | 115%
CC(C)(C)n1cc(C#N)cc1NC(=O)CCNC(=O)c1ccco1 | -15.76%
CCN1C(=O)CCCC12CCCN(C(=O)c1ccncc1F)C2.O=C(O)C(F)(F)F (configuration not stated) | 112.1%
CN(CCc1ccccn1)S(=O)(=O)N1CCCC1c1ccco1 (configuration not stated) | 10.93%
CNC(=O)c1noc(CN2CC[C@](C)(O)[C@H](C)C2)n1 | 23.29%
O=C(NC[C@H]1CCCC[C@H]1O)c1cccc2[nH]c(-c3cccs3)nc12 | 118.3%

Compound | Percent Effect
O=C(NCCN1CCCCCC1=O)c1ccn(-c2ccc(F)cc2)n1 | 0.8221%
Cn1ccc(CN2CCCC2c2ccc3c(c2)OCCCO3)cc1=O (configuration not stated) | 3.687%
Cc1cccc(S(=O)(=O)N2CCCC3(CCCN3S(C)(=O)=O)C2)c1 (configuration not stated) | 110.4%
Cc1cccc(CNC2CC(=O)N(Cc3cccc(F)c3)C2)c1 (configuration not stated) | 24.38%
CS(=O)(=O)N1C[C@@H]2COC[C@@H](CC(=O)N3CCCCO3)[C@@H]2C1 | -9.378%
Cc1noc(C(C)Nc2ccc(N3CCOCC3)cc2C)n1 (configuration not stated) | 200.3%
O=C(Nc1ccc(Cl)cn1)C1CCCN(CCc2ccccn2)C1 (configuration not stated) | 0.2896%
CCCc1nc(C(=O)N2CCN(S(=O)(=O)CC)CC2)cs1 | 13.9%
COc1ccc(Br)cc1SCCCS(C)(=O)=O | 100.1%
CCCC(N)CNS(=O)(=O)Cc1cccc(C#N)c1.Cl (configuration not stated) | -1.555%
O=C(NC1(C(=O)O)CCCC1)C1Cc2cc(F)ccc2O1 (configuration not stated) | -1.866%
CCCc1noc(CN(C)C(=O)C2COc3ccccc3C2)n1 (configuration not stated) | -0.2082%
Fc1cnc(N2CCOCC3(CCCN(c4cnccn4)C3)C2)nc1 (configuration not stated) | -10.42%
O=C(C1CCCc2[nH]ncc21)N1CCCC1 (configuration not stated) | -1.484%
CCn1cc(CN2CCCN(C(=O)c3ccco3)CC2)cn1 | 139.7%
CCN1CC[C@]2(CN(C(=O)C3CCOCC3)C[C@H]2c2ccccc2)C1=O | -4.584%
OCC1CCCN1c1cc(N2CCC(OC3CCCC3)CC2)ncn1 (configuration not stated) | 10.66%
CC(C)C1COC2(CCN(Cc3ccco3)CC2)C1.O=C(O)C(F)(F)F (configuration not stated) | 8.563%
CCOc1ncccc1NC(=O)c1cc2c(s1)CCC2 | -11.29%
CCCN1CCCn2nc(CNS(=O)(=O)c3cccc(C#N)c3)cc2C1 | 3.103%
CC(C)N(Cc1ccccn1)C(=O)CN(C)C(=O)c1cccs1 | 109.7%

Compound | Percent Effect
O=C(NC[C@H]1OC[C@@H]2CCN(C(=O)c3ccco3)C[C@@H]21)C1CC1 | -4.179%
CC(C)Cc1cc(CNc2nc(-c3cccnc3)nc3c2CNC3)no1 | 13.84%
O=C(CCSc1ccccc1F)NS(=O)(=O)c1ccc2c(c1)OCCO2 | -3.97%
O=C(NC1CCN(c2ccccc2OC(F)F)C1)c1cccnc1 (configuration not stated) | -18.54%
Cn1c(C(=O)N2CCC(C3OCCO3)CC2)c(Cl)c2ccccc21 | 4.597%
Cc1ccc(CN2CCCC3(COCCN(Cc4c[nH]nn4)C3)C2)s1.O=C(O)C(F)(F)F.O=C(O)C(F)(F)F (configuration not stated) | -11.68%
CC(C)(C)Nc1c(C2CCN(C(=O)C3CC3)CC2)nc2ccccn12 | 95.08%
Cc1ccc(C(NC(=O)[C@H]2CC[C@@H](O)CC2)c2cccnc2)cc1C (some centres not stated) | -7.536%
CNc1nc(CNC(=O)Nc2ccccc2SC)cs1 | 0.4301%
COc1ccc(C(=O)NS(=O)(=O)c2cccc(C#N)c2)cc1 | 98.14%
Cc1nc(CN2C[C@@H]3COC[C@]3(COCC(=O)N(C)C)C2)cs1.O=C(O)C(F)(F)F | 99.96%
C/C=C(\C)CN1CCCn2nc(CNC(=O)C3CCC3)cc2C1 | 8.995%
Cc1cnn(CC2CCCN2C(=O)c2cccc(CC#N)c2)c1 (configuration not stated) | -7.7%
Cc1cccc(N(CCC(N)=O)C(=O)c2ccnc(C)n2)c1 | -10.53%
CCN(Cc1cccc2c1OCO2)C(=O)NCCOC | 78.96%
COC(=O)c1ccc2ccn(CC3CCCCO3)c(=O)c2c1 (configuration not stated) | -39.6%
COc1cccc(C(=O)NCC(c2cccn2C)N2CCCC2)c1OC (configuration not stated) | 106.1%
COc1ccc(C[C@H]2CN(c3cc(OC)ncn3)CC[C@@H]2OC)cc1.O=C(O)C(F)(F)F | -9.694%
CNC(=O)NC(=O)CCN1CCN(c2ccc(C(=O)OC)cc2)CC1C (configuration not stated) | 121.7%
Cc1cc(CN(C)C(=O)NC2CCN(S(C)(=O)=O)CC2)no1 | -12.59%
